# Cycloheximide cs: counter-screen for Shiga toxin inhibitors: cycloheximide protein synthesis inhibition; cell reporter, cycloheximide protein synthesis inhibition counterscreen; max response, %; 12% of 300,000 active; AID 2314; in the data active = max response mostly above about 13%, no sharp cut-off; inactive = mostly below about 14%; note: read at 38.3 µM for the half of the compounds with a filed dose; 0% is about no effect
# NS1 inh: blocks influenza NS1 protein function. 0.4% of 270,000 active. Potency, µM (titrated, usually from 46.1 µM), without a hit: at the highest dose activity, positive = more growth; calls by dose curve; note: potency is the fitted concentration of half-maximal effect; actives are rising curves; nearly all actives have a fitted effect of over 50% in size
#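 Read-out: OD600 growth recovery of NS1-expressing budding yeast. Cells grown overnight at 30C in -URA glucose medium, washed, resuspended and diluted 1:100 in 2% galactose assay medium, pH 6.0. Same strain lacking NS1 served as positive control.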
# Pf growth 48h: inhibits P. falciparum growth in the first generation, 48 h | P. falciparum luciferase growth in erythrocytes, 48 h | Potency, µM (titrated, usually from 28.7 µM), for inactives: at the top dose activity change, negative = inhibition, most hits filed as inhibitors | 5.9% of 310,000 active | AID 504832; note: potency is the fitted concentration of half-maximal effect; % is set by controls: 0 for no effect and ±100 for the full control effect
#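 Firefly luciferase activity from engineered P. falciparum reports growth; inhibitors lower the luminescent signal. Cultures contained 2% hematocrit erythrocytes at 0.1% final parasitemia.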
# Shiga inhibitor: Shiga toxin inhibition; 9.2% of 290,000 active; Vero cells, Shiga toxin protein synthesis inhibition reporter; inhibition, % at 38.7 µM; in the data active = inhibition mostly above about 28%, no sharp cut-off; inactive = mostly below about 43%; note: 0% is about no effect
# Pf growth 96h: P. falciparum growth inhibition at 96 hours; P. falciparum luciferase reporter growth, 96 h; Potency, µM (titrated, usually from 28.7 µM), for the others: at the top dose activity change, negative = inhibition, usual class: inhibitors; 6.9% of 320,000 active; note: potency is the fitted concentration of half-maximal effect; % is set by controls: 0 for no effect and ±100 for the full control effect
#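 Luminescence readout: decreased luciferase signal marks inhibited growth of reporter-expressing P. falciparum in infected red cells (2% hematocrit, 0.05% parasitemia final), exposed to compound two generations (96 h, 37 C, 5% CO2).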
# FBPA Giardia inh: blocks Giardia fructose-bisphosphate aldolase activity; A8B2U2; purified Giardia FBPA; Potency, µM (highest dose often 59.6 µM), for inactives: top-dose activity, negative = inhibition, usual class: inhibitors; 0.71% of 290,000 active; note: potency is the fitted concentration of half-maximal effect; % is set by controls: 0 for no effect and ±100 for the full control effect; nearly all actives have a fitted effect of over 55% in size
# Target sequence (A8B2U2 whole entry, looked up): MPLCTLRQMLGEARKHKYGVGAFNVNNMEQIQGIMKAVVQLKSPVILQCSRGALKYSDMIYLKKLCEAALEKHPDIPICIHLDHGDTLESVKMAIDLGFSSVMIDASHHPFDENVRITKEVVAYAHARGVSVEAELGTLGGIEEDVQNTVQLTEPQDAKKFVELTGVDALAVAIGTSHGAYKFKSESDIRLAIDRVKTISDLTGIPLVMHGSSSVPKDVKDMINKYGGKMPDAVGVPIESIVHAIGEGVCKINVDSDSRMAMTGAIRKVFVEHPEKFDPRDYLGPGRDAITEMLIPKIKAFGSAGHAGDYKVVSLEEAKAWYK
#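 Giardia FBPA (40 nM reagent) was preincubated 10 min at RT with compound (up to 57.5 uM final), then substrate plus GAPDH/TPI/NAD/arsenate coupling system with diaphorase/resazurin was added; resorufin fluorescence (525/598 nm) was read after 20 min.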
# Active calls of the source: *; i = inactive; ? = inconclusive; . = no result shown; [ ] = remark or other dose. Only some compounds are listed: those with a hit (about 21% of all), similar ones and a draw of the others. Unless noted, calls come from the whole dose curve; as a rule, active = well fitted curve in the direction sought with a large enough effect; inconclusive = small, poorly fitted or top-dose-only effect, or another doubt; inactive = no such curve, though single readings can be large; an effect the other way counts as inactive or inconclusive.
SMILES,Cycloheximide cs,NS1 inh,Pf growth 48h,Shiga inhibitor,Pf growth 96h,FBPA Giardia inh
COc1ccccc1-n1c(-c2ccccc2)c[n+]2c1CCc1ccccc1-2,1.1,1.4%,?,-9.0,?,7.4%
COc1ccc(/C=C/C(=O)OCC(=O)N2CC(=O)Nc3ccccc32)cc1,-1.0,-9.3%,-5.4%,-16.9,?,1.2%
Cn1ncc(Br)c1C(=O)NC1CCCCCC1,-1.5,-4.2%,10.7%,-3.0,?,.
COc1ccc(OCC(O)CNC(=O)c2ccc(C)cc2)cc1 (centres undefined),-3.4,-2.5%,33.1%,-5.6,61.6%,1.6%
C#CCOCCOCCOCCNc1nc(N2CCN(C(=O)CCCCCCCCCCNC(=O)Cn3cc(C[C@@H](C)O)nn3)CC2)nc(N2CCN(C(=O)CCCCCCCCCCNC(=O)[C@@H]([C@H](C)CC)n3cc(CCCCCN)nn3)CC2)n1,.,.,2.33µM*,.,?,.
COCCOc1cc(NC(=O)c2cccc(OC)c2)c(Cl)cc1Cl,6.0,.,11.7µM*,33.3,?,-2.5%
CN(C(=O)c1ccc(NC(=O)c2ccco2)cc1)c1ccccc1,34.8*,-1.7%,27.0%,76.9*,-21.9%,-2.7%
O=C(OCC(=O)N1CCOCC1)c1ccccc1Cc1ccccc1,39.1*,-7.8%,233.2%,59.9*,338.4%,0.1%
Cc1ccccc1C1c2[nH]c3ccccc3c2CCN1C(=O)c1ccc(=O)n(C)n1 (centres undefined),-1.7,11.8%,?,8.5,13.1µM*,8.4%
Cc1ccccc1C(=O)Nc1ccc2c(c1)CCCN2C(=O)c1cccs1,10.1,-24.8%,-22.3%,11.1,?,.
COC(=O)[C@@]1(Cc2ccc(OC)cc2)[C@H]2c3cc(C(=O)N(C)C)n(Cc4ccc(OC(F)(F)F)cc4)c3C[C@H]2CN1C(=O)c1ccccc1,-2.0,?,?,-13.7,3.29µM*,-10.7%
C/C(=N/NS(=O)(=O)c1ccc(C)cc1)c1ccc2c(c1)OCO2,-2.0,-20.3%,13.7%,-5.8,-6.1%,-1.5%
COc1cccc(NC(=O)c2ccc(NCCCN3CCC(C)CC3)c([N+](=O)[O-])c2)c1,-3.6,.,2.08µM*,-10.5,?,1.6%
CC1CCCN(CC(=O)Nc2ccc(S(=O)(=O)N3CCCCCC3)cc2)C1 (centres undefined),-2.4,-4.3%,-24.8%,-10.0,-16.9%,5.0%
O=C(c1ccc2c(=O)n3c(nc2c1)CCCCC3)N1CCN(C(c2ccccc2)c2ccccc2)CC1,-2.2,10.7%,.,-2.3,1.85µM*,-3.0%
O=C(COC(=O)CCNS(=O)(=O)c1ccc(Cl)cc1)NCc1ccco1,-1.7,0.6%,12.2%,-5.8,2.08µM*,6.2%
COc1cc(C(C)=O)ccc1OCC(=O)Nc1ccccc1N1CCCCC1,.,.,13.1µM*,.,?,.
COc1ccc(OC)c(N(CC(=O)N2CCC(C)CC2)S(=O)(=O)c2ccc(OC)c(OC)c2)c1,-1.1,2.3%,?,18.2,2.62µM*,-9.0%
CCOC(=O)C1CCN(C(=O)Cn2c(=O)oc3cc(S(=O)(=O)N4CCCC4)ccc32)CC1,1.3,-20.4%,-23.1%,-1.8,20.6%,5.5%
CC/C=C\C/C=C\C/C=C\C/C=C\C/C=C\C/C=C\CCC(N)=O,.,.,.,.,.,-2.2%
COc1ccc(-c2nnc(SCc3c(C)noc3C)n2N)cc1OC,-0.5,-5.8%,?,1.5,11.7µM*,-3.0%
O=C(Nc1cccnc1Cl)c1ccc(Cl)c([N+](=O)[O-])c1,6.3,5.6%,4.8%,17.3,?,-12.8%
O=S(=O)(Oc1ccccc1/C=N/n1cnnc1)c1ccccc1,-6.9,-3.4%,9.6%,-9.5,11.7µM*,19.9µM*
CC(Sc1nc2cc([N+](=O)[O-])ccc2n1-c1ccc(F)cc1)C(=O)NCc1ccc2c(c1)OCO2 (centres undefined),-3.9,?,?,-15.5,1.65µM*,?
Cc1cc(C(C)(C)C)ccc1OCCCCN1CCCC1,30.4*,7.1%,?,6.2,3.2%,-16.4%
SMILES,Cycloheximide cs,NS1 inh,Pf growth 48h,Shiga inhibitor,Pf growth 96h,FBPA Giardia inh
CCOCCOC(=O)C1=C(C)NC(=O)NC1c1cc2c(cc1Br)OCO2 (centres undefined),-0.8,12.1%,-27.2%,-11.2,?,-1.6%
CCN1CCN(c2nc3c(C)cccn3c(=O)c2C=C(C#N)C#N)CC1,7.7,-1.2%,14.9%,5.7,0.7%,1.5%
O=C(Nc1c(C(=O)N2CCOCC2)cnn1-c1ccccc1)c1cccc(F)c1,-5.8,-4.2%,7.3%,-4.5,6.3%,.
COc1cc(OC)c2ccc(=O)oc2c1C(CC(=O)N1CCOCC1)c1ccc(N(C)C)cc1 (centres undefined),-4.3,-20.3%,?,-14.5,?,-6.2%
CN1CCC2(CCN3CCc4c(oc5ccccc45)C3C2)N(C)C1=O (centres undefined),.,-6.9%,.,.,.,-2.7%
O=C(O)CN1C(=O)/C(=C\c2cn(-c3ccccc3)nc2-c2ccccc2)SC1=S,-3.0,?,-47.4%,-12.9,?,7.3%
CC(C)(CNC(=O)c1ccc(NS(=O)(=O)c2ccc(Br)cc2)cc1)N1CCOCC1,.,.,-9.1%,.,-9.9%,.
CC(C)OC(=O)C(O)(c1ccc(Cl)cc1)c1ccc(Cl)cc1,-7.6,.,.,-4.5,.,-2.8%
Cc1cc(-c2ccc(C)c(S(=O)(=O)NCCCN3CCN(c4ccccc4F)CC3)c2)on1,5.0,-19.3%,?,5.2,4.65µM*,.
O=S(=O)(c1ccc(Br)cc1)N1CCC2(CC1)OCCO2,-1.4,6.4%,-5.1%,-3.1,-21.4%,.
CCN(c1ccccc1)S(=O)(=O)c1cc(C(=O)OC2CCOC2=O)ccc1C (centres undefined),.,.,?,.,-2.3%,.
N/C(=N\OC(=O)c1ccc(Cl)c(Cl)c1)c1ccccn1,19.0*,-130.1%,-52.4%,106.8*,65.0%,4.2%
Cc1ccc([N+](=O)[O-])cc1NC(=O)Nc1onc(C)c1C,-2.2,3.5%,?,-3.3,22.2%,0.9%
COCCn1c(=O)c(-c2ccc(OC)cc2)nc2cnc(N3CCNCC3)nc21,.,.,.,.,.,-1.1%
O=C(NCC1CCCO1)c1ccc(NS(=O)(=O)c2ccccc2)cc1 (centres undefined),0.8,9.3%,30.4%,4.1,8.8%,5.2%
Nc1cc2c(nc3c4ccccc4c(N)cc3[n+]2-c2cccc3ccccc23)c2ccccc12 (tested in a mixture with another compound),.,-15.3%,.,.,.,.
Cc1ccccc1C(=O)NC(=S)NCC(=O)c1ccccc1,-3.0,5.3%,?,-14.7,3.6%,0.0%
CCOc1ccc(CNc2nnnn2C)cc1OC,-1.2,16.6%,?,-12.1,-33.8%,-1.9%
Cn1cnc([N+](=O)[O-])c1S(=O)(=O)c1ccc(Cl)cc1,-3.0,-62.1%,1.8%,10.2,-1.6%,0.0%
COc1ccc2[nH]c(C(=O)NCCN3CCCCC3)cc2c1,-2.5,6.8%,5.8%,-14.6,6.6%,-21.3%
COCCNC(=O)C(=O)N/N=C(\C)CC(=O)Nc1cccnc1,12.9*,1.9%,25.9%,-1.7,-84.6%,-10.1%
COc1ccc(C2c3ccc(O)cc3Oc3ncn(CC(C)C)c(=N)c32)cc1 (centres undefined),-2.5,1.1%,5.22µM*,19.6,-2.3%,15.5%
CC(C)Cc1cc(C(=O)N2CCN(c3ccc(F)cc3)CC2)no1,10.9,-8.2%,4.9%,13.7,-29.2%,-1.0%

# From PubChem BioAssay
